From PubChem
Only some compounds are listed: those with a hit (about 1.7% of all), similar ones and a draw of the others.
LYPLA1 inh: blocks human lysophospholipase 1, a PME1 counter-screen; actives 0.16% (n = 320,000); recombinant LYPLA1, FP-Rh probe fluorescence polarization; O75608; inhibition, % at 5.9 µM;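 active = inhibition above the mean of all tested compounds plus 3 SD, set per campaign, cut at about 14% in these data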;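 also: inhibitors block serine hydrolase probe labeling of LYPLA1 so polarization falls; 0% = enzyme with DMSO and 100% = wells lacking LYPLA1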
LYPLA2 inh: LYPLA2 (human) inhibition in PME1 counter-screen. actives 0.38% (n = 320,000). AID 2177. O95372. recombinant LYPLA2, FP-Rh probe fluorescence polarization. inhibition, % at 5.9 µM;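 active = inhibition above the screen-wide mean plus 3 SD, limit set per campaign, cut at about 26% in these data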;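 also: 0% = LYPLA2 with DMSO and 100% = wells lacking LYPLA2 enzyme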
Hck-Nef inh: inhibitors of human Hck kinase activated by Nef | Recombinant Hck-YEEI plus Nef, Z-Lyte FRET kinase assay | inhibition, % at 20 µM | actives 0.68% (n = 220,000);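 active = Hck-Nef kinase inhibition above about 50%, limit read from the data; inactive = inhibition below that limit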;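 also: 0% = DMSO with Hck plus Nef and 100% = Hck alone without Nef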
p97 inhibitor: human p97 ATPase inhibition. P55072. recombinant p97 ATPase, Kinase-Glo ATP luminescence, 3 h. inhibition, % at 8 µM. actives 0.42% (n = 220,000). AID 1481; in the data active = inhibition above about 15%;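 also: 0% = DMSO vehicle and 100% = wells lacking enzyme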
PREPL inh: human PREPL enzyme inhibition. recombinant PREPL, fluorescence polarization activity-based probe. actives 0.68% (n = 320,000). inhibition, % at 5.96 µM. AID 2751; in the data active = inhibition above about 43%;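 also: 0% = enzyme with DMSO and 100% = wells lacking enzyme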
Rin1-Abl PPI inh: human Rin1-Abl interaction inhibition. TR-FRET Rin1/Abl binding, biochemical. actives 0.4% (n = 360,000). P00519+Q13671. inhibition, % at 7.35 µM; in the data active = inhibition above about 5%, passing the limit was not always enough
LYPLA2 conf: counter-screen for PME1 inhibitors: confirmation of human LYPLA2 inhibitors | shares compounds with LYPLA2 inh | recombinant LYPLA2, FP-Rh probe fluorescence polarization | inhibition, % at 5.9 µM | actives 72% (n = 1,100) | AID 2232;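 active = mean inhibition across replicates above the hit cutoff set in the primary screen, cut at about 26% in these data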;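 also: blocked labeling of the enzyme by serine hydrolase FP-Rh probe lowers polarization; 0% = enzyme with DMSO and 100% = wells lacking LYPLA2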
LYPLA2 ABPP: inhibitors of human LYPLA2 | shares compounds with LYPLA2 inh | rhLYPLA2 in mouse brain proteome, gel ABPP FP-Rh | inhibition, % at 20 µM | actives 30% (n = 150) | AID 652029;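 active = inhibition of LYPLA2 enzyme probe labeling above about 50%, limit read from the data; inactive = inhibition below that limit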;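 also: loss of FP-Rh probe labeling of the LYPLA2 gel band measured as band density; 0% = DMSO only control band and 100% = blank gel background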
The depositor's hits bear a star; x = not tested or not shown.

SMILES	LYPLA1 inh	LYPLA2 inh	Hck-Nef inh	p97 inhibitor	PREPL inh	Rin1-Abl PPI inh	LYPLA2 conf	others
CCCCn1c(N)c(N(CCOC)C(=O)CCS(=O)(=O)c2ccc(Cl)cc2)c(=O)[nH]c1=O	-1	2	x	x	7	0	x
O=C(CSc1nc2ccccc2n1CC(=O)NCc1ccccc1)NCc1ccco1	0	0	1	4	12	-2	x
CC[C@]12c3[nH]c4ccc(Cl)cc4c3CCN1C(=O)[C@@H](CC(=O)NCC13CC4CC(CC(C4)C1)C3)C[C@@H]2C(=O)N1CCN(C(=O)C2CC2)CC1	x	x	x	x	x	4	x
CCCCCCc1cc2cc(C(=O)Nc3ccc(OC)cc3)c(=O)oc2cc1O	-4	-1	28	4	3	4	x
N#Cc1ccccc1NC(=O)C1SC(=Nc2ccccc2)C(C(=O)Nc2ccc(Cl)cc2)=C1N (stereo not given)	-25	-51	6	9	-48	2	x
CCn1c(=O)c(C(=O)CN2CCN(Cc3ccc4c(c3)OCO4)CC2)c(N)n(Cc2ccccc2)c1=O	5	26*	22	2	27	5	24
Cc1ccc(S(=O)(=O)N(C)CC(=O)O/N=C(\N)c2ccc([N+](=O)[O-])cc2)cc1	7	67*	-22	0	-37	3	58*	LYPLA2 ABPP=0
O=C(C1CCN(c2nnc(-n3cccc3)s2)CC1)N1CCN(Cc2ccc3c(c2)OCO3)CC1	4	34*	-2	6	24	-3	46*
Cc1cc(C(=O)NCCN2CCOCC2)c2ccccc2n1	x	x	x	x	6	4	x
Cc1cc(C(=O)COc2cccnc2[N+](=O)[O-])c(C)n1-c1ccccc1F	2	28*	18	6	-5	0	25
CCCCN1CC(=O)N2Cc3[nH]c4ccccc4c3C[C@H]2C1=O	2	39*	x	x	13	-1	27*
CCc1cc2c(-c3ccccc3)cc(=O)oc2cc1OCC(=O)NCC1CCC(C(=O)O)CC1 (stereo not given)	-1	2	x	x	4	-2	x
Cc1nnsc1C(=O)N1CCCC(N2CCN(c3cccc(C(F)(F)F)c3)CC2)C1 (stereo not given)	4	55*	x	x	7	5	56*	LYPLA2 ABPP=28
COc1ccc(N2CCN(C(=O)c3ccc(N(C)S(=O)(=O)c4ccc(OC)cc4)cc3)CC2)cc1	3	54*	13	3	8	1	58*	LYPLA2 ABPP=36
O=C(CC1C(=O)NCCN1C(=O)Nc1ccccc1)Nc1cccc(C(F)(F)F)c1 (stereo not given)	2	9	15	-1	-8	0	x
CCOC(=O)N1CCN(CC(=O)Nc2sccc2C#N)CC1	10	45*	11	3	8	2	39*
CCCNC(=O)c1ccc(N2CCC3(CC2)CC(c2ccccc2)=NO3)c(NC(=O)c2ccco2)c1	-10	-3	x	x	8	-2	x
CCOc1cccc(Nc2ccc([N+](=O)[O-])cn2)c1	4	28*	x	x	12	-1	21
COc1ccc(/C=N/Nc2cc(C)nc(-n3nc(C)cc3C)n2)cc1	-3	-1	-1	2	13	1	x
CCC(=O)Nc1nc2ccc3sc(C)nc3c2s1	2	3	19	-1	5	0	x
Cc1cccc(NC(=O)CN2C(=O)S/C(=C\c3cccn3-c3cccc(C(=O)O)c3)C2=O)c1	-5	67*	72*	-3	4	-1	63*	LYPLA2 ABPP=94*
CCCCOc1ccc(CSc2nc(C)[nH]c2[N+](=O)[O-])cc1[N+](=O)[O-]	11	50*	-10	-10	13	1	54*	LYPLA2 ABPP=20
O=C(O)c1ccccc1-c1ccccc1C(=O)Nc1ccc(F)cc1	3	-5	x	x	8	4	x
COCCNC(=O)CN(Cc1ccccc1)C(=O)CCC(=O)Nc1nccs1	0	-2	x	x	-2	-1	x
COc1cccc(OCC(O)CN2CCN(CCN3C(=O)c4cccc5cccc(c45)C3=O)CC2)c1 (stereo not given)	3	32*	16	-8	7	-2	34*
SMILES	LYPLA1 inh	LYPLA2 inh	Hck-Nef inh	p97 inhibitor	PREPL inh	Rin1-Abl PPI inh	LYPLA2 conf	others
O=C(O)c1cc(NN=Nc2cccc([N+](=O)[O-])c2)cc([N+](=O)[O-])c1	10	28*	8	8	9	3	28*
CN1CCCC(OC(=O)c2ccc(C#N)cc2)C1 (stereo not given)	-6	-9	x	x	-15	-2	x
COc1ccc(S(=O)(=O)N2CCC3(CC2)CC(=O)c2ccccc2O3)cc1C	3	-1	x	x	4	-4	x
CNC(=O)COC(=O)c1ccc(Cl)c(S(=O)(=O)N2CCCC2)c1	3	28*	21	5	-4	5	6
COc1ccc2c(c1OC)C(=O)OC2	-1	-3	15	6	12	0	x
CC1Cc2ccccc2N1C(=O)CSc1nncs1 (stereo not given)	3	8	x	x	-5	6	x
CC(C)[C@H](NC(=O)OC(C)(C)C)c1nnc(SCC(=O)Nc2ccc(Br)cc2)o1	0	48*	1	-1	15	6	54*
CN(C(=O)c1ccc(NC(=O)Cc2ccc(NC(=O)C3CCCN(C(=O)C4CCCCC4)C3)cc2)cc1)C1CC1 (stereo not given)	8	57*	x	x	0	6	51*	LYPLA2 ABPP=13
CCOC(=O)C1(C)C=C(Nc2ccc(C)cc2)C(=O)N1c1ccc(C)cc1 (stereo not given)	1	27*	22	1	-5	3	-2
Cc1ccccc1NC(=O)C1CCCN1S(=O)(=O)c1ccccc1C(F)(F)F (stereo not given)	0	1	x	x	11	1	x
CCCOc1ccc(-c2c(=O)n(O)c3ccccc3[n+]2[O-])cc1	8	50*	x	x	20	0	20
CN(C(=O)c1ccc(NC(=O)Cc2ccc(NC(=O)C3CCCN(C(=O)c4ccccc4)C3)cc2)cc1)C1CC1 (stereo not given)	3	63*	x	x	-7	8	60*	LYPLA2 ABPP=34
CC(/C=N/NC(=O)Cn1nnc(N)n1)=C\c1ccc(C(C)C)cc1	-5	62*	26	1	8	3	70*
CN(C)C(=O)N1CCC(C(=O)N2CCCC(C(=O)c3ccc(C(C)(C)C)cc3)C2)CC1 (stereo not given)	4	34*	4	-1	10	7	34*
Cc1oc2c(c1C(=O)O)C(=O)c1ccccc1C2=O	0	1	9	2	2	-2	x
Cc1cc(O)c(C(=O)Nc2cccc(Cl)c2)c(=O)n1C	-2	-3	x	x	0	1	x
O=C(NC1CCCCC1)C1CCCN1S(=O)(=O)c1cccc2nsnc12 (stereo not given)	-5	0	2	3	7	0	x
CC(C)(C)c1cc(NCCCn2ccnc2)n2ncc(-c3ccc(Cl)cc3)c2n1	-2	1	2	-12	38	-2	x
